Measured values taken from PubChem BioAssay.

Experiments:
[1] = tested on: Botulinum neurotoxin type F light chain protease (Clostridium botulinum); assay: Botulinum neurotoxin type F light chain protease inhibition, multiplex microsphere flow cytometry, validation set (AID 588459); settings: multiplex microsphere protease substrate cleavage assay, at 10 µM, stronger effect = higher value
[2] = biological target: Botulinum neurotoxin type A (Clostridium botulinum) (UniProt P0DPI0); assay: BoNT/A light chain protease inhibitors, biochemical, multiplex microsphere flow cytometry, validation set (AID 588460); settings: at 10 µM, stronger effect = higher value
[3] = biological target: Lethal factor (Bacillus anthracis) (UniProt P15917); assay: Lethal factor protease inhibitors, Bacillus anthracis, multiplex microsphere cleavage assay, validation set (AID 588461); settings: flow cytometry, at 10 µM, stronger effect = higher value

Measured: inhibition

CC(C)C[C@H]1C(=O)N2CCC[C@H]2[C@]2(O)O[C@](NC(=O)[C@@H]3C=C4c5cccc6[nH]c(Br)c(c56)CC4N(C)C3)(C(C)C)C(=O)N12 (stereo partly specified)
inactive: [1] 5.1% | [2] 1.3% | [3] -5.6%

COc1cc2c(cc1OC)CN(Cc1ccc(C)s1)CC2
inactive: [1] 2.4% | [2] 0.7% | [3] -1.2%

COc1ccc(N2C(=O)C3C(C2=O)C(C(=O)c2ccccc2)N2CCCC32)cc1 (stereo unspecified)
inactive: [1] 1.6% | [2] -0.2% | [3] -3.5%

CC(=O)[C@@H]1[C@@H](C(=O)c2ccc(C)cc2)[C@]2(C(=O)Nc3ccccc32)[C@H]2C=Cc3cc(F)ccc3N12
inactive: [1] 2.2% | [2] 1.6% | [3] -6.9%

O=C(c1ccc(F)cc1)[C@@H]1[C@@H](C(=O)c2ccccc2)[C@@]2(C(=O)Nc3ccccc32)[C@H]2c3ccccc3C=CN12
inactive: [1] 4.8% | [2] 0.3% | [3] -3.6%

O=C(CCCn1c(=O)oc2ccccc21)N1CCN(c2ccc(F)cc2)CC1
inactive: [1] 1.1% | [2] 0.2% | [3] -4.7%

O=C(O)c1cccnc1
inactive: [1] 1.8% | [2] 2% | [3] 2.5%

CC[C@H](CO)NCCN[C@H](CC)CO
inactive: [1] 2.2% | [2] -1.2% | [3] -10%

COc1ccc2c3c([nH]c2c1)C1(NCC3)C(=O)Nc2ccccc21 (stereo unspecified)
inactive: [1] -3% | [2] -0.7% | [3] -4.5%

Cc1nc2ccccc2n1CC(O)Cn1c2ccccc2c2ccccc21 (stereo unspecified)
inactive: [1] 2.9% | [2] -0.1% | [3] -0.7%

COc1cc(C(=O)NCCCCCC(=O)O)cc(OC)c1OC
inactive: [1] 1.3% | [2] -0.4% | [3] -13.3%

COc1cc(/C=C(\C#N)C(=O)N2CCc3ccccc32)ccc1O
inactive: [1] 0.6% | [2] 1.6% | [3] 0.9%

Cc1ccccc1C(=O)NNc1ncnc2c1cnn2C
inactive: [1] 3.1% | [2] -0.7% | [3] 1.7%

Cc1ccccc1NC(=O)c1c(C)cc(=O)oc1C
inactive: [1] -0.8% | [2] -0.1% | [3] 1.7%

COc1ccc(NC(=S)NCCc2c[nH]c3ccccc23)cc1
inactive: [1] -0.4% | [2] -0.9% | [3] 0.4%

COC(=O)C1=NN(C(=O)c2cccc(Br)c2)C(O)(c2ccc(Cl)cc2)C1 (stereo unspecified)
inactive: [1] 3.1% | [2] -0.5% | [3] 1.2%

COC(=O)c1ccc(-c2ncc(-c3cccc4ccccc34)o2)cc1
inactive: [1] -1.4% | [2] -1.3% | [3] 4.9%

CC(=O)NCCCC(=O)NC(CCC(=O)OCc1ccccc1)C(=O)OCc1ccccc1 (stereo unspecified)
inactive: [1] -1% | [2] -1.4% | [3] -8.6%

O=C1C=CC(=O)C(C2=C3C(=O)N(CCc4ccccc4)CC(=O)N3CCC2)=C1
inactive: [1] 1.8% | [2] -0.3% | [3] -4.9%

COc1ccc(-c2c(NC(=O)c3ccco3)n(C)c3ccccc3c2=O)cc1
inactive: [1] 1.5% | [2] 0.4% | [3] -0.7%

C[C@]12CC[C@@H]3c4ccc(OS(=O)(=O)O)cc4CC[C@H]3[C@@H]1CCC2=O
inactive: [1] -0.1% | [2] -0.2% | [3] -0.2%

C[C@]12CC[C@@H]3c4ccc(O)cc4[C@@H](O)C[C@H]3[C@@H]1CC[C@@H]2O
inactive: [1] 3.3% | [2] -0.4% | [3] 0.8%

Cc1cnc(C(=O)N2CCCC(C(=O)c3ccc(Cl)cc3C)C2)cn1 (stereo unspecified)
inactive: [1] 1.4% | [2] 0.4% | [3] -0.9%

CC(C)(C)C(=O)N1CCCC1C(=O)O (stereo unspecified)
inactive: [1] -1% | [2] -1.2% | [3] -0.9%

O=c1c2ccccc2nnn1Cc1cccc2ccccc12
inactive: [1] 0.5% | [2] 0.7% | [3] -9.5%

Cc1nc(N[C@@H](Cc2c[nH]c3ccccc23)C(=O)O)c2oc3ccccc3c2n1
inactive: [1] 1.3% | [2] -0.2% | [3] -6.5%

COc1ccc(OC)c(-c2oc3ccccc3c(=O)c2O)c1
inactive: [1] 0.6% | [2] 1.3% | [3] 2.9%

COC(=O)c1cc(Br)c(=O)n(CCc2ccc(O)cc2)c1
inactive: [1] 2.6% | [2] 1.3% | [3] -5.3%

COc1cc2c(cc1OC)C(c1ccccc1)=NCC2
inactive: [1] 0.6% | [2] 0.8% | [3] 7%

Cc1ccc(C2CC(=O)C(C=NCCN3CCN(C(=S)Nc4ccccc4)CC3)=C(O)C2)cc1 (stereo unspecified)
inactive: [1] -0.8% | [2] 0.1% | [3] 5.4%

COc1ccc(-c2cc(=Nc3ccc(C)cc3)c3ccccc3o2)cc1
inactive: [1] -2.2% | [2] -0.6% | [3] 2.9%

COc1ccc(Cl)cc1C(=O)NCCc1ccc(S(=O)(=O)NC(=O)NC2CCCCC2)cc1
inactive: [1] -1.1% | [2] -1.6% | [3] -9.4%

O=c1cc(Cn2ccnc2)c2cc3c(cc2o1)CCC3
inactive: [1] 1.9% | [2] -1.1% | [3] -3.2%

O=C(Nc1ccccc1C(=O)N1CCCCCC1)c1ccccc1Cl
inactive: [1] -2.3% | [2] 0% | [3] -1.1%

CCN(Cc1cnn(C)c1)Cc1nc(C(c2ccccc2)c2ccccc2)no1
inactive: [1] 0.3% | [2] -2.2% | [3] -3.7%

COc1cc2c(cc1OC)C1(CCCCC1)CN(C)C2
inactive: [1] 1.7% | [2] -1.2% | [3] -1.7%

O=C(O)c1ccccc1OCCOc1ccccc1
inactive: [1] 3.5% | [2] 2.5% | [3] 7.2%

Nc1ccc(S(=O)(=O)c2ccc(N)cc2)cc1
inactive: [1] -2.8% | [2] -2.5% | [3] 4.9%

Cc1ccc2occ(C(=O)c3ccco3)c(=O)c2c1
inactive: [1] 1.1% | [2] -0.5% | [3] 2.6%

CC(=O)O[C@]1(C(C)=O)CC[C@H]2[C@@H]3C[C@H](C)C4=CC(=O)CC[C@]4(C)[C@H]3CC[C@@]21C
inactive: [1] 0.4% | [2] -1.6% | [3] -5.5%

CCOC(=O)c1cc2cc3ccccc3cc2[nH]1
inactive: [1] 3.4% | [2] -0.1% | [3] 5.8%

CCOC(=O)C1=C[C@]2(CC)CCCN3CCc4c(n1c1ccccc41)[C@@H]32
inactive: [1] 1.3% | [2] -0.9% | [3] -7.9%

Cc1nc(NC(CC(C)C)C(=O)O)c2nc(C)oc2n1 (stereo unspecified)
inactive: [1] 1.1% | [2] 1.1% | [3] -5.4%

c1ccc(Nc2cccc3c(Nc4ccccc4)cccc23)cc1
inactive: [1] -3.6% | [2] -3% | [3] -25.4%

Cc1ccc(-n2cc(CNCCN3CCOC3=O)c(-c3ccc(F)cc3)n2)cc1
inactive: [1] -3.2% | [2] 1.5% | [3] -7.8%

CC12CCC(C(=O)NNc3ccccc3)(C(=O)C1=O)C2(C)C (stereo unspecified)
inactive: [1] 1.1% | [2] 0.4% | [3] -3.4%

CC(C)NNC(=O)c1ccncc1
inactive: [1] 1.2% | [2] 1.3% | [3] -7.1%

CC(=O)CC(c1ccc([N+](=O)[O-])cc1)c1c(O)c2ccccc2oc1=O (stereo unspecified)
inactive: [1] 0.7% | [2] 0.2% | [3] -1.2%

O=c1c2ccccc2nc2n1-c1ccccc1CCC2
inactive: [1] 3.5% | [2] 0.6% | [3] 12.2%

Cc1ccc(NC(=O)CSc2nc(O)c(Cc3ccccc3)c(=O)n2-c2ccccc2)cc1
inactive: [1] -0.8% | [2] -0.6% | [3] 2%

CCOc1cc2c(cc1OCC)C(c1ccccc1)N(c1ccc(C(=O)O)cc1)C(=O)C2 (stereo unspecified)
inactive: [1] -1.8% | [2] -0.7% | [3] -5.2%

N/C(=N/OS(=O)(=O)c1ccc([N+](=O)[O-])cc1)c1ccncc1
inactive: [1] 2.2% | [2] 0.3% | [3] 1%

Cc1c(Cc2ccccc2)c(=O)oc2c(CN(C)C)c(O)c(Cl)cc12
inactive: [1] 0% | [2] -0.6% | [3] -7.6%

CC(CCc1ccccc1)NCC(O)c1ccc(O)c(C(N)=O)c1 (stereo unspecified)
inactive: [1] -1% | [2] -1.4% | [3] 0.1%

O=C(O)C1Sc2[nH]c(=O)sc2C2c3ccc(O)cc3OC(=O)C12 (stereo unspecified)
inactive: [1] -6.1% | [2] -1% | [3] -16.5%

CCS(=O)(=O)CCn1c([N+](=O)[O-])cnc1C
inactive: [1] 2.2% | [2] 0.7% | [3] 3.7%

COc1c2ccoc2nc2c(OC)cccc12
inactive: [1] -3.7% | [2] 0.1% | [3] 3%

CC1CCCc2sc3ncn(N)c(=N)c3c21 (stereo unspecified)
inactive: [1] 0.9% | [2] 0.3% | [3] -1.1%

COc1ccc(CCN(C)CC(=O)Nc2cc(C)nc3ccccc23)cc1OC
inactive: [1] 0.4% | [2] 0.9% | [3] -1.4%

Cc1cc(-c2nn(-c3ccccc3F)cc2CN2CCCC(O)C2)c(C)s1 (stereo unspecified)
inactive: [1] 3% | [2] 0.2% | [3] -0.9%

Cc1ccc(P(=O)(CSC(=N)N)c2ccc(C)cc2)cc1
inactive: [1] -1.3% | [2] -0.5% | [3] -7.5%

Cc1ccc([N+](=O)[O-])cc1NC1OC(CO)C(O)C1O (stereo unspecified)
inactive: [1] 1.5% | [2] -1.1% | [3] -1.7%
